Activity calls are given as the source filed them. The calls were made as follows: active = hit-call score of the fitted dose curve at least 0.9, where 1 is the maximum; inconclusive = response in the unintended direction; inactive = score below 0.9.

This assay is described as follows: CPHEA_Stoker_NIS_Cytotoxicity: Cytotoxicity Assessment for CPHEA's Radioactive Iodide Uptake (RAIU) Assay for Sodium/Iodide Symporter (NIS) Inhibition, Stoker and Laws Labs (AID 2283897).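 As to AC50: active means loss of ATP signal versus DMSO meaning cytotoxicity.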 The protocol:
CPHEA_Stoker_NIS is a cell-based, single-readout assay that uses hNIS-HEK293T-EPA, a novel human kidney cell line expressing human NIS, with measurements taken at 2 hours after chemical dosing in a 96-well plate. This radioactive iodide uptake (RAIU) assay is used to identify inhibitors of NIS-mediated iodide uptake. A parallel cytoxicity assay (Cell Titer Glo, Promega) was also run in the same cell line.CPHEA_Stoker_NIS_Cytotoxicity is one of 2 assay components measured from the CPHEA_Stoker_NIS assay. It is designed to make measurements of atp content, a form of viability reporter, as detected with bioluminescence signals by Luciferase-coupled ATP quantitation technology.Data from the assay component CPHEA_Stoker_NIS_Cytotoxicity was analyzed at the endpoint, CPHEA_Stoker_NIS_Cytotoxicity, in the positive analysis fitting direction relative to DMSO as the negative control and baseline of activity. Using a type of viability reporter, measures of ATP content for loss-of-signal activity can be used to understand the viability. To generalize the intended target to other relatable targets, this assay endpoint is annotated to the cell cycle intended target family, where the subfamily is cytotoxicity.
hNIS-HEK293T-EPA cells were seeded with a MultiFlo FX dispenser (BioTek, Winooski, VT) into ScintiPlate-96 microplates (Perkin Elmer, Waltham, MA) at a density of 4.0x10^4 cells per well in 200uL growth media and incubated for 40 hours before experimentation. On day of the assay, carrier-free 125I (Perkin-Elmer, Waltham, MA; specific activity: 17.4Ci/mg) was diluted with Hanks' balanced salt solution (Sigma, St. Louis, MO) supplemented with 10mM HEPES (uptake buffer; pH 7.4) at 5uCi/mL (288pg 125I/mL uptake buffer; 2.30nM). The assay was initiated by washing cells twice with 200uL uptake buffer using a 96-well Tecan HydroSpeed plate washer (Tecan, Mannedorf, Switzerland). Uptake buffer (59.7uL) was then added back to each well. Chemical samples (350nL at 200X) were administered using the HDR tool as previously described to achieve a 1X chemical/0.5% final DMSO concentration with subsequent addition of 10uL of 125I dilution (final [125I]: 329pM; 2.88pg/well) for a final reaction volume of 70uL/well. Cells were incubated at room temperature for 2 hours and then washed twice with 200uL ice cold uptake buffer. All uptake buffer was aspirated from wells, plates were sealed, and read on a MicroBeta2 plate reader (Perkin Elmer, Waltham, MA) using a detection protocol to measure CPM corresponding to intracellular 125I concentration. Each chemical concentration (0.001, 0.01, 0.1, 1.0, 10, and 100uM) was assayed in triplicate with three independent biological replicate plates (3 sequential cell passages). Additionally, a concentration response of NaClO4 (0.001, 0.01, 0.1, 1.0, 10, and 100uM) served as a positive control inhibition curve on each RAIU assay plate. DMSO control wells were assayed on each plate as a measure of maximum iodide uptake for normalization and determination of intra- and inter-assay variation. (Toxicol In Vitro, 2017, 40:66-78).
Turning to `CCCCCCCCC`, the outcome was inactive.

As for `O=c1cc(-c2ccccc2)oc2cc(O)cc(O)c12`, the outcome was inactive.

On to `CC(C)=CCC[C@](C)(O)[C@@H]1CC=C(C)CC1`, for which the result was inactive.

Regarding `CCN(CC)CCOC(=O)c1ccc(N)cc1`, the outcome was inactive.

`c1ccc(CCCc2ccccn2)cc1`: the outcome was inactive.

For `Cc1ccc(S)cc1`, the outcome was inactive.

On to `Cc1ccc(O)c(C(C)(C)C)c1`, for which the result was inactive.

In the case of `CCCCCCCCCCCCCOS(=O)(=O)O`, the result was inactive.

Take `COc1cc(C(C)(C)C)c(O)c(C(C)(C)C)c1`: the result was inactive.

Regarding `O=C1c2ccccc2C(=O)N1SC1CCCCC1`, the AC50 is 79.4 µM (active).

Turning to `CSc1nc(NC2CC2)nc(NC(C)(C)C)n1`, the outcome was inactive.

Regarding `BrC1CCC(Br)C(Br)CCC(Br)C(Br)CCC1Br` (configuration not stated), the outcome was inactive.

As for `CCCCCCCCCCCCCCCCCC(=O)OCC(CC)CCCC` (configuration not stated), the outcome was inactive.

Regarding `CCN(CC)c1ccc2c(-c3ccccc3C(=O)O)c3ccc(=[N+](CC)CC)cc-3oc2c1`, the AC50 was 13.3 µM (active).

For `O=C(Oc1ccccc1)c1ccc(O)cc1`, the outcome was inactive.

For the compound `CC(C)=CCCC(C)=CCCC(C)=CCO`, the result was inactive.

As to `CC(C)C[C@H]1C(=O)N2CCC[C@H]2[C@]2(O)O[C@](NC(=O)[C@@H]3C=C4c5cccc6[nH]c(Br)c(c56)C[C@H]4N(C)C3)(C(C)C)C(=O)N12`, the result was inactive.

The values are drawn from PubChem BioAssay (EPA / NIEHS).
